# This is a sample that favours compounds with a hit; in the whole collection about 2.3% have one here.
# CHRM1 agonist: human M1 muscarinic receptor agonism; 360,000 compounds, 0.33% hits; activation, % at 3 µM; AID 588814; CHO-K1 hM1, Fluo-8 calcium fluorescence, agonist mode; 0% DMSO, 100% acetylcholine EC100;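 active = activation above the run's mean compound activation plus 3 SD, cut at about 16% in these data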;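 note: peak over basal fluorescence ratio within a 140 s kinetic read after compound addition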
# Target sequence (P11229 whole entry, looked up): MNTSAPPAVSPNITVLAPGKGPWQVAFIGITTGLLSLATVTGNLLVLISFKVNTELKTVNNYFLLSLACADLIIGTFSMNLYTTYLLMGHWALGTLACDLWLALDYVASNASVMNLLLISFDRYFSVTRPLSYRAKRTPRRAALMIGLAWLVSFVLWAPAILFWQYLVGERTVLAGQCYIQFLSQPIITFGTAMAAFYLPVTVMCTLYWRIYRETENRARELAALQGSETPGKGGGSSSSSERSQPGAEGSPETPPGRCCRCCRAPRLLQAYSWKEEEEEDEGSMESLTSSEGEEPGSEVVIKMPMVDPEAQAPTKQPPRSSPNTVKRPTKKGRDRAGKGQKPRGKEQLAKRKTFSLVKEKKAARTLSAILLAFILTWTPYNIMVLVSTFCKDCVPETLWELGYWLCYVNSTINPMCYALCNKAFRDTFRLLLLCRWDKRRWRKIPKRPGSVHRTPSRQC
# CHO-K1 Ca antag: counter-screen for M1 antagonists: effect in parental CHO-K1 cells; ATP-induced calcium, Fluo-8 fluorescence; inhibition, % at 3 µM; 360,000 compounds, 0.6% hits; AID 602250;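 active = inhibition above a per-plate cutoff, the plate's mean sample inhibition plus 3 SD, cut at about 24% in these data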;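 note: 0% = DMSO plus EC80 ATP and 100% = DMSO alone without ATP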
# CHO-K1 Ca PAM: M1 PAM counterscreen hit in parental CHO-K1 cells. activation, % at 3 µM. 360,000 compounds, 0.02% hits. ATP EC20, Fluo-8 calcium fluorescence; 0% at ATP EC20, 100% at ATP max;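 active = activation above the run cutoff, the mean activation of all test compounds plus 3 SD, cut at about 40% in these data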;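 note: peak over basal fluorescence ratio in a 140 s read after ATP addition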
# M1 PAM: human CHRM1 positive allosteric modulation | CHO-K1 hM1, Fluo-8 calcium fluorescence, ACh EC20; 0% = ACh EC20, 100% = maximal ACh | activation, % at 3 µM | 360,000 compounds, 0.088% hits; in the data active = activation above about 19%, passing the limit was not always enough
# M1 antag: human CHRM1 antagonism; P11229; CHO-K1 hM1, Fluo-8 calcium fluorescence, ACh EC80 antagonist; inhibition, % at 3 µM; 360,000 compounds, 1.3% hits; AID 588852;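 active = percent inhibition above its own plate's cutoff, namely the mean of that plate's compound wells plus 3 SD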;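 note: peak over basal fluorescence ratio during 140 s after agonist addition; 0% = ACh EC80 plus DMSO and 100% = DMSO alone without agonist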
# M1 ag parental: nonselective activator or artifact in parental CHO-K1 cells. activation, % at 3 µM. AID 602248. Fluo-8 calcium fluorescence; scaled to maximal ATP response, vehicle zero. 360,000 compounds, 0.48% hits; in the data active = activation above about 15%;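 note: untransfected CHO-K1 host cells lacking M1 receptor as counterscreen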
# * = called active by the depositor.
SMILES,CHRM1 agonist,CHO-K1 Ca antag,CHO-K1 Ca PAM,M1 PAM,M1 antag,M1 ag parental
O=C(Nc1cccc(S(=O)(=O)N2CCCCC2)c1)c1ccccc1NS(=O)(=O)c1ccc(F)cc1,1,23,-2,-4,15,11
CCN(CC)c1ccc(C(=O)OCC(=O)Nc2ccc3[nH]c(=O)[nH]c3c2)cc1,-4,-6,24,-4,4,3
COCCOc1cc(-n2cccc2)c(Cl)cc1Cl,-11,-5,13,11,-9,1
CCOC(=O)c1ccc(N2CCN(c3cc(C)ccc3C)CC2)c(N)c1,-8,-20,-19,0,-4,1
CCN(CC#CCC1(O)c2ccccc2-c2ccccc21)CCO,-7,-12,21,-1,-1,2
C[C@@H](NC(=O)c1nc[nH]c1C(=O)OCc1ccccc1)c1ccccc1,-5,4,-12,-9,12,0
CC(C)c1ccccc1NC(=O)COC(=O)/C=C/c1cccc([N+](=O)[O-])c1,-9,-11,17,14,-11,1
O=[N+]([O-])c1cccc(OCCN2CCC(Cc3ccccc3)CC2)c1,-7,-8,24,-26,91*,3
CCOc1cc(CNCc2ccccc2)ccc1OCc1ccc(Cl)cc1,0,29*,-12,2,5,20*
CCc1nnc(SCC(=O)NC2CCCC2)nc1CC,-1,33*,-6,9,7,0
CN1CCN(c2nc(-c3cccs3)cc(C(F)(F)F)n2)CC1,-4,-10,20,-21,71*,2
O=C(NCCc1ccccc1)/C(=C\c1ccc([N+](=O)[O-])cc1)NC(=O)c1ccco1,-3,-6,-9,2,6,3
C#CCCc1cocc1/C=[N+](\[O-])c1ccc(C(=O)OCC)cc1,-2,0,-16,9,2,-1
CCC(C)(C)c1ccc(OCCCC[n+]2cccc(C)c2)c(C(C)(C)CC)c1,7,10,28,-26,25*,14
Cc1ccc(-c2c(C(=O)N/N=C/c3cccs3)nnn2-c2nonc2N)cc1,18*,-15,24,21,-21,13
C[C@@H]1CN([C@H](C)CO)C(=O)CCCn2cc(nn2)CO[C@H]1CN(C)S(=O)(=O)c1cccs1,-6,32*,-9,-4,8,0
COCCNC(=O)c1ccccc1NC(=O)CSc1ccc(C)cc1,1,-12,6,9,1,1
O=C(CNC(=S)NC(=O)c1ccc(Cl)cc1)c1ccccc1,-5,1,-2,32*,3,0
COc1ccccc1NS(=O)(=O)c1cc(NC(=O)c2ccc(Cl)nc2)ccc1Cl,-1,3,6,-20,28*,16*
FC(F)(F)c1cccc(Cc2noc(CN3C[C@@H]4CCC[C@H]3C4)n2)c1,-5,-10,24,-2,1,5
O=C(CCCOC(=O)c1ccc(O)cc1O)c1ccc(Br)cc1,0,9,-8,-12,19*,7
COc1ccc(S(=O)(=O)N(CC(=O)NC2CCCCC2)c2ccc(F)cc2)cc1,-3,5,14,9,-14,2
CCC1(c2ccc(F)cc2)NC(=O)N(CC(=O)Nc2ccccc2Cl)C1=O (stereo not drawn),36*,-8,-7,3,-8,15*
CCOC(=O)C1CCCN(C(=O)/C=C/c2cc(OC)c(OC)c(OC)c2)C1 (stereo not drawn),24*,18,-9,-6,5,1
CCC1(c2ccccc2)NC(=O)N(CC(=O)Nc2cc(S(=O)(=O)N3CCCCCC3)ccc2OC)C1=O (stereo not drawn),0,21,0,-6,32*,9
SMILES,CHRM1 agonist,CHO-K1 Ca antag,CHO-K1 Ca PAM,M1 PAM,M1 antag,M1 ag parental
CS(=O)(=O)N(CC(=O)N1CCCC1)C1CCCCC1,-3,-4,-10,8,-11,0
COC(C(=O)Nc1ccnn1C1CCN(Cc2nccs2)CC1)c1ccccc1 (stereo not drawn),-3,-13,1,-1,0,1
CCC1CCCCN1CCCNC(=O)CNC(=O)c1nn(-c2ccc(OC)cc2)c(=O)c2ccccc12 (stereo not drawn),-11,-12,-2,-27,40*,0
CCSc1nnc(NC(=O)c2ccc(Br)s2)s1,-3,-6,7,-3,7,1
Cc1ccc2nc(SCC(=O)Nc3ccc(F)cc3)nc(=O)n2c1,0,-1,15,1,-1,2
Cc1ccc2nc(-c3ccccc3)cc(C(=O)N3CCN(S(=O)(=O)c4c(C)noc4C)CC3)c2c1,-2,-15,15,8,-3,1
S=C(NCc1ccco1)N1CCN(C(c2ccccc2)c2ccccc2)CC1,-8,3,6,-18,18*,0
COc1ccc(C(c2nnnn2-c2ccc3c(c2)OCCO3)N2CCN(C/C=C/c3ccccc3)CC2)cc1 (stereo not drawn),-6,7,-6,-26,94*,0
N#Cc1ccc(CN2CCN(C(=O)CNC(=O)Cc3cccc4ccccc34)CC2)cc1,23*,-6,6,-9,2,9
COc1cc([N+](=O)[O-])cc2cc(C(=O)N3CCCC3)c(=O)oc12,-7,-2,15,1,-3,0
O=C(NCc1cccnc1)C1CCCN(S(=O)(=O)c2cccc3nsnc23)C1 (stereo not drawn),-9,14,-9,-22,38*,0
N#Cc1cnn(CC2CCCCC2)c1N,-4,30*,-8,1,1,0
CC1(c2cccc(Br)c2)NC(=O)N(CC(=O)Nc2ccc(F)cc2)C1=O (stereo not drawn),0,-9,-11,-1,5,5
COC(=O)C1=C(C)Nc2ncnn2C1c1ccc(OC(=O)c2ccccc2)cc1 (stereo not drawn),-4,-17,5,0,-28,0
CC(C)c1ccc(CN2CCC(Oc3ccc(C(=O)N4CCCC4)cc3)CC2)cc1,-4,3,-8,-23,81*,2
O=C1CSC(c2ccccc2)N1CC(O)c1ccc([N+](=O)[O-])cc1 (stereo not drawn),-5,-9,20,4,-1,4
CC1Cc2ccccc2N1S(=O)(=O)c1cccc(C(=O)NCCCO)c1 (stereo not drawn),-3,5,6,3,-4,1
CC(C)COP(=O)(OCC(C)C)C(O)c1ccc(N(C)C)cc1 (stereo not drawn),-1,-11,5,3,-15,0
CCCCN1C(=O)/C(=C/C=C2/CC(C)(C)CN2C)SC1=S,31*,28*,2,-18,36*,38*
O=C(O)c1ccc2c(c1)C(=O)N(c1cccc(-c3nc4ccccc4s3)c1)C2=O,-4,24*,-6,2,-6,0
O=S(=O)(Nc1nc2ccccc2[nH]1)c1ccc(Cl)cc1,2,6,11,-26,70*,0
C=CCn1c(SCC(C)=O)nnc1-c1ccc2ncccc2c1,-2,3,10,4,-7,2
